# This is a sample that favours compounds with a hit; in the whole collection about 21% have one here.
# IL1B secr inh: inhibitors of inflammasome signaling (IL-1 beta secretion) | THP-1 LPS/ATP IL-1B secretion, AlphaLISA, 16 h; stronger effect = lower value | activity change, % at 57.5 µM | 360,000 tested, 4.7% active | AID 743279; in the data active = activity change below about -50%; inconclusive = mostly about -30% to -49%; also: % is scaled to controls: 0 for no effect and ±100 for the full control effect
#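 Secreted IL-1B measured by AlphaLISA bead assay after 16 h compound exposure of THP-1 cells; compounds (final up to 57.5 uM) added 1 h before LPS (250 ng/mL) and ATP (1.25 mM) stimulation; lower signal means less secretion.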
# ClpP mod: qHTS Assay for Activators of ClpP | 340,000 tested, 1.9% active | Potency, µM (titrated, usually from 57.5 µM), for inactives: top-dose activity change, negative = active | ATP-dependent Clp protease proteolytic subunit (Bacillus subtilis (strain 168)), P80244 | purified B. subtilis ClpP, FRET peptide cleavage, 20 min; active = well fitted falling curve with a large enough effect; inconclusive = small, poorly fitted or top-dose-only effect; inactive = no such curve, though single readings can be large or run the other way; also: potency is read from the fitted curve at half-maximal effect; the source files actives as falling curves though it sought activators and does not explain the sign; nearly all actives have a fitted effect of over 65% in size
# Target sequence (P80244 whole entry, looked up): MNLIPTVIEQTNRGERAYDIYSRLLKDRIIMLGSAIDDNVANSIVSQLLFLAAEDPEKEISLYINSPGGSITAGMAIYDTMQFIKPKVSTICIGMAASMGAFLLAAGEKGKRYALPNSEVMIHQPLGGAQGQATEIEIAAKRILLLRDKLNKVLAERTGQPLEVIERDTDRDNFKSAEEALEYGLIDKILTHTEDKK
#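 Buffer: 100 mM Tris/HCl pH8, 100 mM KCl, 0.05% low protease BSA, 2.5% glycerol, 0.01% Tween-20. ClpP 10 microg/mL final; 20 min RT; delta FRET normalized to ADEP and DMSO controls.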
# DT40 TDP1 CPT: growth inhibition of DT40 Tdp1-/-;hTDP1 cells with camptothecin (screen for TDP1 inhibitors). chicken DT40 Tdp1-/-;hTDP1 cells + 20 nM CPT, ATP luminescence, 48 h. Potency, µM (series often up to 46.2 µM), inactives show top-dose activity change, negative = growth inhibition, actives largely listed as inhibitors. 420,000 tested, 12% active; also: potency is read from the fitted curve at half-maximal effect; % is scaled to controls: 0 for no effect and ±100 for the full control effect; nearly all actives have a fitted effect of over 55% in size
#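 Cell growth measured by CellTiter-Glo luminescence after a minimum 48 h, 37 C compound exposure with 20 nM CPT in Tdp1-knockout DT40 cells stably expressing hTDP1, seeded 400/well; qHTS titration format.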
# DT40 TDP1 no CPT: qHTS for Inhibitors of human tyrosyl-DNA phosphodiesterase 1 (TDP1): qHTS in cells in absence of CPT. DT40 Tdp1-/- hTDP1 cells, no CPT, ATP luminescence, 48 h. AID 686978, 2013. 420,000 tested, 15% active. Potency, µM (series often up to 46.2 µM), for the others: at the top dose activity change, negative = growth inhibition, actives largely listed as inhibitors; also: potency is read from the fitted curve at half-maximal effect; % is scaled to controls: 0 for no effect and ±100 for the full control effect; nearly all actives have a fitted effect of over 55% in size
#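 Compound effects on proliferation are scored in DT40 Tdp1-/-;hTDP1 cells in the absence of CPT. ATP levels (CellTiter-Glo luminescence) are recorded after a ≥48 hr, 37 °C incubation.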
# D3 ag: activates the human D3 dopamine receptor | P35462 | D3R DiscoveRx beta-arrestin cells, luminescence, 90 min | max activation, % | 410,000 tested, 0.58% active | AID 652048; in the data active = max activation above about 30%; also: 0% is about no effect
# Target sequence (P35462 whole entry, looked up): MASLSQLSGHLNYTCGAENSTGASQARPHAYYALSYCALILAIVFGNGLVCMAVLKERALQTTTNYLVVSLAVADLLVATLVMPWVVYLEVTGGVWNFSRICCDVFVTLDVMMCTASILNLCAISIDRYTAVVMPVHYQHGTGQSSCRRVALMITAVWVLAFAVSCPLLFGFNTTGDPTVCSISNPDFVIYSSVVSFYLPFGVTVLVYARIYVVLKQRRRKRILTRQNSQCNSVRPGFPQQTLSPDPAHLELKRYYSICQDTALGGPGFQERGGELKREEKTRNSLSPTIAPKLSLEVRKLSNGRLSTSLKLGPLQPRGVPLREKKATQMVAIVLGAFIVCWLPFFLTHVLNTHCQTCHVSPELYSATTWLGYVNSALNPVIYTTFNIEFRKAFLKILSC
#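 Agonist mode: compounds and dopamine controls were applied to plated cells for 90 min at 37 degrees C after an overnight attachment at 1500 cells/well. Luminescent read-out followed 30 - 60 minutes at room temperature with DiscoveRx detection reagent.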
# D3 antag: blocks the human D3 dopamine receptor | D3R cells, DiscoveRx beta-arrestin luminescence, antagonist mode; stronger effect = lower value | 360,000 tested, 2.5% active | max response, negative = inhibition, % | P35462; in the data active = max response below about -50%; inconclusive = no clear call, values can overlap the other calls; also: % is scaled to controls: 0 for no effect and ±100 for the full control effect
#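 Cells plated overnight at 1500 cells/well, then exposed to library compounds with dopamine controls for 90 minutes at 37 degrees C. DiscoveRx reagent added for 30–60 minutes at room temperature; luminescence read, quantitative HTS format.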
# Active calls of the source: *; ? = inconclusive; · = no result shown; ! = not active in a repeat; [ ] = remark or other dose. Unless noted, calls follow the shape of the dose curve; as a rule, active = well fitted inhibition curve with a large enough effect; inconclusive = small, poorly fitted or top-dose-only effect; inactive = flat fitted curve, though single readings scatter.
SMILES,IL1B secr inh,ClpP mod,DT40 TDP1 CPT,DT40 TDP1 no CPT,D3 ag,D3 antag
O=C(CCCn1nnnc1CN1CCOCC1)N1CCC(c2ccccc2Cl)C1 (configuration not stated),1,0%,-22%,-28%,0,17
CC1=CC(=O)C(C(C)C)=C/C1=N/OC(=O)c1cccc([N+](=O)[O-])c1,-101*,1%,23µM*,12µM*,-19,-22
CCN(C(=O)CSc1nc(-c2ccccc2)no1)c1cccc(C)c1,·,0%,1.6µM*,1.5µM*,10,·
N=C(N)n1ncc2c1CCCC2=O,17,?,-8%,-19%,-9,-19
c1cc(-c2cc3cc4c(cc3cn2)OCO4)cs1,27,-27%,15µM*,?,-4,-22
Cc1ccc(NC(=O)NC2CC(=O)N(c3ccc4c(c3)OCCO4)C2)c(C)c1 (configuration not stated),1,·,13%,-9%,-2,-14
Cc1cccc(NC(=O)C2CCCN(S(=O)(=O)c3ccc4[nH]c(=O)ccc4c3)C2)n1 (configuration not stated),18,-8%,?,-10%,-4,22
O=C(CSc1nc2ccsc2c(=O)n1Cc1ccc(F)cc1)NCc1ccc(Cl)cc1,·,0%,?,-23%,7,·
COc1cccc(NC(=O)Cn2c(=O)n(-c3ccc(Cl)cc3)c(=O)c3sc4ccccc4c32)c1,·,32µM*,?,?,8,·
Cc1cc(Br)ccc1SCC(=O)OC/C(O)=C(\C#N)c1nc2ccccc2[nH]1,0,-9%,?,21µM*,-1,19
O=C1C2C3C=CC(CC3)C2C(=O)N1c1ccc(Br)cc1 (configuration not stated),-7,-2%,-13%,-16%,5,-7
COc1cc(/C=C2\N=C(c3ccccc3)NNC2=O)cc(OC)c1OC,29,·,5.2µM*,4.6µM*,0,-13
Cc1ccc(NC(=C(C#N)C#N)c2ccccc2)cc1,2,1%,?,12µM*,1,19
COCc1cc(=O)[nH]c(Nc2nc3ccc(C)cc3o2)n1,-19,1%,4.6µM*,4.6µM*,-4,-23
COc1ccccc1-n1c(-c2ccccc2)c[n+]2c1CCc1ccccc1-2,-99*!,-1%,0.33µM*,0.013µM*,-4,11
O=c1oc2cc(O)ccc2cc1-c1nc(-c2ccc(Cl)c(Cl)c2)cs1,·,-13%,0%,-7%,6,·
CCc1ccc(NC(=O)C(CC)n2c(=O)c(-c3ccccc3NC(C)=O)nc3ccccc32)cc1 (configuration not stated),·,-13%,23µM*,23µM*,-14,·
CCC1(CC)NC(=O)N(CC(=O)Nc2ccc(OCc3ccccc3)cc2)C1=O,-3,-1%,?,18µM*,0,1
COc1ccc(C(=O)c2c(C)c3ccccc3n2CC(O)CNC(C)C)cc1 (configuration not stated),?,-2%,?,23µM*,-7,-17
C/C(=N/Nc1nc(-c2ccccc2)cc(-c2ccc(F)cc2)n1)c1cccc(N)c1,-61*,-6%,?,?,-1,17
CN1CCN(c2ncnc3scc(-c4ccccc4Cl)c23)CC1,?,·,?,9.2µM*,-3,?
CC(C(=O)NCC1CCCCC1)N1CCN(S(=O)(=O)c2ccccc2F)CC1 (configuration not stated),23,0%,-24%,-16%,-4,11
Cc1cccc(NC(=O)Cn2nc(-c3ccccc3)c3cnc4ccccc4c32)c1,·,-2%,16µM*,-45%,2,·
COC(=O)Cc1c(C)c2ccc(OCC(=O)N3CCCC3)c(C)c2oc1=O,4,?,?,-20%,23,21
COc1ccccc1CNC(=O)c1ccc(Cn2c(SCc3ccccc3)nc3cccnc32)cc1,·,4%,?,?,-19,·
SMILES,IL1B secr inh,ClpP mod,DT40 TDP1 CPT,DT40 TDP1 no CPT,D3 ag,D3 antag
Cc1cc(C(=O)NC2Cc3ccccc3C2)c(C)o1,-17,-1%,-19%,?,-1,0
Cc1c(C(=O)N2CC[C@@H]3CCCC[C@H]3C2)sc2ncnc(NCCc3ccccn3)c12,·,·,-12%[9.04 µM],?,·,·
CCCNC(=O)C1(C)CCCN(C(=O)c2ccc(C)c(F)c2)C1 (configuration not stated),0,1%,-19%,-21%,0,7
COc1cc2c(cc1OC)C1(NCC2)C(=O)Nc2ccccc21 (configuration not stated),-6,-3%,-12%,11%,-12,-16
COc1cc(C(=O)NCCC(=O)NC(C)CCc2ccccc2)cc(OC)c1OC (configuration not stated),3,1%,-5%,5%,-4,18
CC[C@]12CCCN3CCc4c(n(c5ccccc45)C(=O)C1)[C@@H]32,16,0%,6%,6.5µM*,4,24
Cc1ccc2[nH]c(=O)c(CNC(C)(C)C)cc2c1,-2,14µM*,-7%,-15%,-13,?
COc1cccc(-n2c(=O)c3sc4ccccc4c3n(CC(=O)Nc3cccc(Cl)c3)c2=O)c1,·,4%,15%,-21%,17,·
CN(Cc1ccccc1)C(=O)c1ccc(NC(=O)C2CCCN(C(=O)OC(C)(C)C)C2)cc1 (configuration not stated),17,-1%,?,18µM*,7,15
O=[N+]([O-])c1c(NCCCO)cc(N2CCCCCC2)c2nonc12,1,-24%,-17%,?,-9,13
O=C(Nc1ccc(Nc2ccccc2)cc1)C1CC1,-29,-2%,7.3µM*,6.5µM*,-1,-12
COc1ccc(/C=C2\C(=O)NC(=O)c3ccccc32)cc1OC,51,-11%,1.6µM*,1.5µM*,-13,5
COc1cccc(C(=O)c2cc3cc(Cl)ccc3[nH]2)c1,-5,?,-9%,?,1,-5
CCN(CC)S(=O)(=O)c1ccc(N2CCCCC2)c(NC(=O)/C=C/c2cc(OC)c(OC)c(OC)c2)c1,0,-22%,?,12µM*,-2,-18
O=C(CN1C(=O)C2CCCCN2c2ccc(C(=O)N3CCCC3)cc21)NCc1cccc(F)c1 (configuration not stated),·,-4%,-22%,-16%,8,·
COc1cc(OC)cc(C(=O)Nc2ccc3nc4n(c(=O)c3c2)CCCC4)c1,-1,4%,-17%,?,-2,-1
NC(=O)C1CCN(C(=O)N2c3ccccc3Sc3ccccc32)CC1,?,1%,-12%,-28%,11,-14
